Test results: the supplement of paper PMC6555819

Legend:
Test in all cases: PBM binding z-score (relative to random genomic background probes); higher = stronger binding; sequences stand for … in GC…GCGATTGACAGCGTAGAATGAAGG
[1] = system: RARb homodimer (NR concentration 270 nM)
How it was run: (§1)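 Custom Agilent 4×180K protein-binding microarrays carried double-stranded probes. Their 34-nt variable regions held direct-repeat seeds, single-nucleotide variants, half-site ablations and random human genomic background sequences. Arrays were incubated 1 h with ligand-free nuclear receptor dimers in PBS pH 7.4, 2% milk, 0.02% Triton X-100, 1 mM DTT, 0.2 mg/mL BSA and 0.4 mg/ml salmon testes DNA. Antibodies against each partner (one per run) detected binding, and scanned fluorescence was regression-normalized. Binding z-scores use random background probes as reference.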

[2] = system: RARg:RXRa (NR concentration 270 nM, RXRa partner concentration 90 nM)
How it was run: as §1

[3] = system: RARg homodimer (NR concentration 270 nM)
How it was run: as §1

[4] = system: RXRa DBDmut IVT, anti-RXR (DBD mutation: RXRa K156A/R161A, NR concentration 90 nM)
How it was run: as §1

[5] = system: RXRa homodimer (NR concentration 180 nM)
How it was run: as §1

[6] = system: THRa:RXRa (NR concentration 90 nM, RXRa partner concentration 90 nM)
How it was run: as §1

[7] = system: THRa homodimer (NR concentration 90 nM)
How it was run: as §1

[8] = system: VDR homodimer (NR concentration 270 nM)
How it was run: as §1

Sequence	PBM binding z-score [1]	PBM binding z-score [2]	PBM binding z-score [3]	PBM binding z-score [4]	PBM binding z-score [5]	PBM binding z-score [6]	PBM binding z-score [7]	PBM binding z-score [8]
ACTAGCATGCCAAGTTTGGGTCACTCAAACAAAG	1.71	1.43	0.744	-0.167	0.674	2.19	0.882	0.673
ACAGACAGGTGATGAAGGTAACTGAGGCTATCAT	0.244	0.321	0.603	-0.383	0.305	1.33	-0.0787	-0.259
CATACAGGGTCAGCTAGGCTAGAGTAGGGACGGC	3.04	4.09	4.3	1.33	3.94	2.84	1.02	1.04
CCATACGGGTCACGAGGTTATAGCACGACGAGCG	3.99	6.02	5.35	1.27	7.38	3.55	1.09	2.45
GCAATTAGTTGAAAGGGCAACCGAATGATTCTCG	2	1.14	1.24	0.685	1.25	0.471	-0.13	0.159
CCTACTGGGCCAAGGTCATTGATCAGTCAAAGCA	3.43	3.59	2.83	1.19	3.08	3.49	2.36	2.15
TTACCAAGGTGGGCTGAGGTCGTTGATCCAACTC	1.04	0.249	-0.257	0.273	0.833	3.77	1.5	2.06
ACTTACGGGTCAACGAGGTTATAGGACGCGTATA	3.83	5.63	5.28	2.24	6.33	4.32	1.19	3.27
CCTCGGAGGACAACAGCAGGTCAGAGCTGCCAGA	2.46	2.16	2.22	0.024	0.692	2.01	0.482	0.0855
ATACCAAGGTGATCGTGAGGTCGTAGATACTAAC	1.56	2.26	1.03	-0.0325	1.76	3.54	2.52	1.86
GGAACGAGGGAAAAGTTGATAGCATCTGTCGACG	-0.745	-0.112	0.0748	-0.319	-0.0103	-0.553	-1.15	-0.433
CCTTCCGGGTCACTGACAGGTTATAGCATTTGGA	3.23	5.65	4.44	1.53	4.67	3.67	2.25	1.3
TCTCGGAGGACACGAAGGTAAGAGCTTTCCAGAG	0.164	0.396	1.27	0.371	-0.0884	1.18	0.0809	-0.641
CCTAGTTGTTCAAGGTCACACACGCTATAGGTAC	4.25	4.69	4.87	2.65	4.92	4.3	4.9	4.98
CCTGCTAGGTCATGGTCAGCTACTCTACAGTATG	3.28	3.94	4.84	1.7	2.51	2.76	1.42	0.186
ATATGTAGGTTAGCTGGGTTCATTCAGACTAGGC	1.47	1.58	0.836	2.97	2.38	3.54	0.442	6.88
CCTCGGAGGACAACAGGAGGTCAGAGATGCCAGA	3.66	3.42	3.31	0.124	1.95	2.83	1.02	1.41
CGTCCTAGGTCATAGGAGGTCAGTGAAGACAGAT	4.83	5.44	5.84	2.08	4.28	5.13	1.73	2.29
TCGAGTAGGTTAGTCGGGGCATTCACCCAACATA	0.552	0.0959	-0.000869	0.343	0.097	1.31	0.381	0.754

Sequence	PBM binding z-score [1]	PBM binding z-score [2]	PBM binding z-score [3]	PBM binding z-score [4]	PBM binding z-score [5]	PBM binding z-score [6]	PBM binding z-score [7]	PBM binding z-score [8]
TCTAGTTAGTCAAAGGTCACACACTCGAAATGCG	4.84	6.12	5.68	2.03	7.09	3.97	1.9	2.57
CCTAGCAGGCCAATCTGGGTCACTCAAGGCTTGA	2.33	1.22	1.57	0.0731	0.984	3.9	0.369	0.000728
TCATATATGTAAAAGGTGAAAGTCGGTGTGGTAA	1.67	1.18	0.788	1.48	1.79	1.36	0.104	0.0436
GGAACGAGGGCATCCGAGTTGATAGCATGGCGAT	0.756	1.28	1.71	2.26	0.974	3.08	-0.359	2.33
CCTAGGTGGTCAGGAGGTCACACACCGGATATGA	4.34	5.44	4.63	0.00245	5.16	3.45	2.2	2.85
CGTCGAAGTTCAAGGTAACGTAACAGAAAGCAGC	1.95	2.79	3.25	3.69	2.21	2.07	0.792	1.74
TCTTGTAGATCAGCAGGTTAAGAAGGCTGGCCAA	0.175	0.0178	-0.229	0.672	0.428	0.192	-0.361	-0.0588
CGTCCAAGGTCAACGGTCAGTGAAGAGATGACGG	4.55	6.08	6.47	3.36	5.56	4.13	2.62	2.15
GCTGCTAGGTCAAGTGATGGTCAGCTAAAGCTCG	3.68	4.85	5.33	1.6	2.93	2.85	0.545	-0.211
AGAATGAGGTTGTTAAGATCAGGGAATTGCGGTC	0.126	0.00616	-0.0271	1.17	0.15	0.608	0.246	0.542
ACTAGCCGGCCAAGGGTCACTCAAGATTAGTCCG	3.6	3.96	3.47	-0.0861	3.65	2.5	0.383	0.509
CCTCGGAGGACAGAAGGTAAGAGCTGTCCGCTTT	-0.457	-0.117	0.0766	-0.382	-0.845	-0.0375	-0.566	-0.677
GCTAGTTGGTCAGCAAAAGGTCACACACCGGTCG	5.34	5.94	5.62	-0.0302	6.14	3.41	1.55	1.55
TCTGCTAGGTCGACGATGGTCAGCTAATCTGCTA	0.457	0.664	0.829	0.128	0.321	0.669	-0.884	-0.845
CTCGAAAGGTCGGTTGAGGTTAGTATACGGATAA	2.64	3.18	3.08	1.15	2.6	4.85	0.58	0.818
CCTTACGGGTCACTACAGGTTATAGCATCGGAGT	3.27	4.6	4.47	1.7	4.64	4.19	-0.0959	1.31
TAGCCTAGGTCATTGGGCCAGTATTGTACGCATC	2.89	3.78	4.05	1.46	2.62	2.88	0.793	1.03
ATCTCTAGGTAACAAGTTGAGTGAAAGAGAGGAC	0.79	0.858	0.91	-0.013	0.381	1.41	0.716	0.639
CCTTACGGGTCACTCCAGGGTATAGCATCGGAGT	2.55	4.23	4.17	0.964	4.2	4.35	-0.222	0.88

Sequence	PBM binding z-score [1]	PBM binding z-score [2]	PBM binding z-score [3]	PBM binding z-score [4]	PBM binding z-score [5]	PBM binding z-score [6]	PBM binding z-score [7]	PBM binding z-score [8]
ATCTCAAGGTAAGACTCAGTTCAGTGAAGAACGC	0.641	0.668	0.469	0.363	0.542	1.36	0.884	1.5
TCTCGGAGGACACGAACGGTCAGAGCTCGACATC	1.89	1.02	2.34	0.557	0.138	1.44	0.357	-0.389
CCTATTGGGCCATTCAGAGGTCATTGATCATATG	4.13	4.69	3.34	1.48	3.41	3.37	1.54	3.79
ACAGACAGGTGAGTGAAGGTAACTCCGCTGGACG	0.202	0.0663	0.259	-0.475	0.41	1.29	-0.349	-0.537
CCTACTGGGCCACGAAAGGTCATTGGTTCAGTGA	4.95	4.88	4.56	0.546	5.25	3.8	1.18	3.08
AGAACGAGGGCAATGAGTTGATAGGACGGGTGGC	1.01	1.22	1.39	2.23	0.869	0.954	-0.116	3.01
AATACAGGGTCATGGTAGGCCAGAGTACGCACAG	3.69	5.54	4.93	3.15	6.91	4.38	1.95	3.24
GCGACTGGGGCATCAGCAGGTTCCCATAACTTAA	0.194	-0.00118	-0.0802	-0.281	-0.0306	-0.0535	-0.272	-0.434
ATCTCTAGGTAATAGTTCAGTGAATCCCGAGGAT	1.24	0.897	1.33	0.172	0.482	0.745	0.701	0.41
CCGACTGGGGCAGTAAGGTTACCATACCATCCGG	1.56	0.667	0.917	-1.01	0.78	1.87	1.08	0.0425
TCTGCAAGGTCAACGATGGTCAGCTAATCTGCTA	4.58	6.12	6.75	2.83	5.75	4.24	2.36	1.62
CCTAGCAGGCCAATCTGGGTCGCTCAAGGCTTGA	0.548	0.673	-0.21	-0.847	0.755	2.75	-0.707	-0.559
GGAACGAGGGCAAAGTTGATATCATCTGTCGACG	1.26	2.14	1.97	2.81	1.96	1.32	0.0109	1.29
TCTCGGAGGACACGAAAGGTCGGAGCTCGACATC	2.87	2.45	2.91	1.02	1.66	2.7	0.464	0.287
GCAGACAGGTGAAAGGCAGGTAACTCAGGGTGGC	0.611	0.314	-0.0429	-0.432	0.602	1.23	0.167	-0.284
CCTAGTTGGTCTAGGTCACACACGCTATAGGTAC	3	2.36	2.69	0.925	1.88	2.99	2.78	1.78
TGAATGAGGTTAAACATCAGGGAACGTGGCGTCG	0.708	2.37	1.44	1.35	3.15	2.65	0.474	0.833
AGTCAAAGTTCCGGACGAGGTAACGTAAAGCACG	0.173	0.181	0.277	-0.303	0.201	1.62	0.886	-0.0573
TCCAGCAGGCCAGAGGGTCACTCAAGAGGTACGG	2.93	2.61	1.71	0.301	2.29	1.7	-0.473	0.227
